Screening data (PubChem BioAssay)
In the library only some 4.1% were active in any assay of this set; here they are far more common.
AMA1 RON2 block: disrupts binding of P. falciparum AMA1 to RON2. actives 0.2% (n = 360,000). AID 720542. AlphaScreen AMA1-biotinylated RON2 peptide binding. Potency, µM (titrated, usually from 58.2 µM), for inactives: at the highest dose activity change, negative = inhibition, usual class: inhibitors;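 also: 0% = vehicle wells and -100% = peptide control; nearly all actives have a fitted effect of over 45% in size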
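AMA1 (3D7) with his tag at 25 nM final met compounds first, then biotinylated RON2 peptide at 25 nM; detection used donor plus acceptor beads, 10 µg/mL apiece, read by AlphaScreen after 30 min at room temperature.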
Sm TGR block: inhibitors of Schistosoma mansoni thioredoxin glutathione reductase; actives 3% (n = 360,000); Q962Y6; Potency, µM (doses to about 114 µM), for the others: at the top dose activity change, negative = inhibition, usual class: inhibitors; purified TGR, DTNB reduction, TNB absorbance 405 nm; also: nearly all actives have a fitted effect of over 60% in size
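Kinetic colorimetric format: TGR-catalysed, NADPH-driven DTNB reduction monitored via TNB absorbance. Enzyme dispensed at 20 nM; compound exposure 15 min at room temperature before reaction start.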
AmpC inh detg: inhibitors of E. coli AmpC beta-lactamase with detergent; P00811; AmpC hydrolysis of nitrocefin, absorbance 480 nm, 0.01% Triton; Potency, µM (doses to about 114 µM), for inactives: at the top dose activity change, negative = inhibition, usual class: inhibitors; actives 0.041% (n = 370,000);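 also: 0% = no-compound wells and -100% = no-enzyme wells; nearly all actives have a fitted effect of over 25% in size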
Target sequence (P00811 whole entry, looked up): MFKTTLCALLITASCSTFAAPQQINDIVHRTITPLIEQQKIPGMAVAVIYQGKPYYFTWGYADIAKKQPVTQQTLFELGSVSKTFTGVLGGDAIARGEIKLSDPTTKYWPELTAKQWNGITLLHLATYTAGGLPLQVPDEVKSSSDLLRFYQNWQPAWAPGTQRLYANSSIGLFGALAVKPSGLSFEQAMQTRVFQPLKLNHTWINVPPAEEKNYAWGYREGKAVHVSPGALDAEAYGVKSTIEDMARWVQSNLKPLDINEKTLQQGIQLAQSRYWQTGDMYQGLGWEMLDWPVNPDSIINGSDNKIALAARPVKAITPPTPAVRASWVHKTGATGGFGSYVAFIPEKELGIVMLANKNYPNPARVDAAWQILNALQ
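20 mM phosphate pH 7.0 + 0.01% (detergent screen) or 0.0001% Triton X-100; 5.3 nM AmpC reagent; cpd preinc 15 min RT; nitrocefin (800 uM stock) to start; A480 q20 s × 4 min; Activity was normalised to no-enzyme and no-compound control wells.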
FMDV antiviral: blocks foot and mouth disease virus. FMDV antiviral cell-based qHTS. Potency, µM (highest dose often 57.9 µM), for inactives: at the top dose activity change, negative = inhibition, usual class: inhibitors. actives 1.2% (n = 410,000); calls by dose curve; tested in HEK293T cells; also: read-out not given here; nearly all actives have a fitted effect of over 45% in size
AmpC inh no detg: blocks E. coli AmpC beta-lactamase in detergent-free assay; P00811; AmpC nitrocefin hydrolysis, absorbance 480 nm, 0.0001% Triton; Potency, µM (highest dose often 57.1 µM), without a hit: at the top dose activity change, negative = inhibition, hits mostly inhibitors; actives 0.52% (n = 330,000);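 also: plate controls were no compound for no effect and no enzyme for full effect; nearly all actives have a fitted effect of over 20% in size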
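20 mM phosphate pH 7.0 + 0.01% (detergent screen) or 0.0001% Triton X-100; 5.3 nM AmpC reagent; cpd preinc 15 min RT; nitrocefin (800 uM stock) to start; A480 q20 s × 4 min; Activity was normalised to no-enzyme and no-compound control wells.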
* hit, by the source's call; ? = inconclusive; . = not tested or not shown; [ ] = another dose, or the depositor's remark. Unless noted, calls follow the shape of the dose curve; as a rule, active = well fitted curve in the direction sought with a large enough effect; inconclusive = small, poorly fitted or top-dose-only effect, or another doubt; inactive = no such curve, though single readings can be large; an effect the other way counts as inactive or inconclusive. Unless noted, % is scaled to controls: 0 for no effect and ±100 for the full control effect; potency is read from the fitted curve at half-maximal effect.

SMILES	AMA1 RON2 block	Sm TGR block	AmpC inh detg	FMDV antiviral	AmpC inh no detg
COc1ccc(-c2nc3c(C#N)c[nH]n3c2NC2CCCCC2)c(OC)c1	.	-12%	-1%	-7%	.
CC1(OC(=O)c2ccc(Cl)nc2)C(=O)C=C2C=C3CCCN3C=C2C1=O (centres undefined)	?	35µM*	2%	-9%	36%
Cc1c(Cl)cccc1NC(=O)CSc1ncnc2c1sc1ccccc12	.	-1%	-7%	-12%	.
CCc1ccccc1NC(=O)C1CCCN(C(=O)c2cnn(-c3ccccc3)c2-n2cccc2)C1 (centres undefined)	.	3%	10%	1%	.
O=C(CN(Cc1ccco1)Cc1cccs1)N1CCN(S(=O)(=O)c2cccc(F)c2)CC1	1%	40µM*	9%	-11%	63%
O=C(CC1C(=O)OCCN1Cc1ccccc1)Nc1ccc(F)cc1 (centres undefined)	.	?	0%	6%	.
O=C1C=CC(=O)N1c1ccc(Sc2ccc([N+](=O)[O-])cc2)cc1	.	3.2µM*	-14%	.	-55%
Cc1cccc(NC2=C(Cl)C(=O)OC2OC(=O)c2ccco2)c1 (centres undefined)	-6%	14µM*	-1%	-19%	-25%
CCOc1ccc(CNC(=O)CN2C(=O)CCn3nc(-c4cn(C)c5ccccc45)cc32)cc1OC	.	2%	5%	1%	.
O=S(=O)(c1ccc(-c2csc(=Nc3ccc(F)cc3)n2CCCCCCO)cc1)N1CCCC1	.	-2%	-2%	25µM*	.
CN1CC(=O)NC1=N	.	.	.	3%	.
O=C(O)c1cccc(-n2cccc2/C=C2\NC(=O)N(Cc3ccc(F)cc3)C2=O)c1	-10%	.	-1%	?	-18%
CCOC(=O)c1cc([N+](=O)[O-])cc([N+](=O)[O-])c1Sc1ncnc2nc[nH]c12	31%	.	.	22µM*	.
CCOC(=O)C(C(=O)OCC)C(C(=O)OCC)N1CCOCC1 (centres undefined)	1%	0.63µM*	3%	32µM*	3%
Cc1cc(C)nc(Nc2ncc(O)n2-c2ccc(C)c(Cl)c2)n1	30%	-2%	-2%	0%	0.32µM*
Oc1cccc(N2Cc3ccccc3C2)c1	-5%	10µM*	-4%	29%	-55%
O=C(Nc1ccccc1N(C(=O)c1ccco1)S(=O)(=O)c1cccs1)c1ccco1	-10%	45µM*	?	-17%	-22%
COc1cccc(-c2nc(NCC3CCCO3)c3ccccc3n2)c1O (centres undefined)	-22%	-11%	-3%	18µM*	20%
Cc1sc(NC(=O)c2ccco2)nc1-c1ccc2c(c1)CC(C)N2C(=O)C1CC1 (centres undefined)	-7%	-34%	-17%	14µM*	48%
O=C(NCCc1ccccn1)c1cnn(-c2ncc3c(n2)-c2ccccc2CC3)c1C1CC1	.	.	.	-27%	.
C/C(=N\Nc1cc(N2CCOCC2)ncn1)c1ccccc1	14%	-21%	?	43%	5%
COC(=O)C1=C(c2ccc(C(C)=O)cc2)C[C@@H]2CC[C@H]1N2C	2%	-7%	-3%	1%	-13%
O=C(Oc1ccccc1F)c1nc(SCc2ccccc2F)ncc1Cl	.	-3%	-1%	-14%	.
O=C(CSc1nc(C2CC2)nc2ccccc12)N1c2ccccc2Sc2ccccc21	1%	0%	-2%	-26%	0.32µM*
COc1ccc2c(c1)-c1nc(-n3ncc(C(=O)N(C)CC4CCCN(C)C4)c3C)ncc1CC2 (centres undefined)	.	.	.	-17%	.
SMILES	AMA1 RON2 block	Sm TGR block	AmpC inh detg	FMDV antiviral	AmpC inh no detg
CC(C)(C)C1CCc2nc(NC(=O)c3cccc(Cl)c3)sc2C1 (centres undefined)	.	-17%	3%	2µM*	.
CC(=O)NC(Cc1c[nH]c2ccccc12)C(=O)OCC(=O)Nc1ccc2c(c1)OCO2 (centres undefined)	-6%	10µM*	-8%	-5%	3%
Cc1nc2nc(SCC(=O)Nc3cccc(Cl)c3)nn2c(C)c1Cc1ccccc1	.	16%	4%	?	.
CC(=O)O[C@H]1CCC2C3CCC4=CC(=O)CCC4=C3C=C[C@@]21C (some centres undefined)	-3%	5µM*	1%	-15%	7%
O=C(Nc1ccc(Br)cc1)Nc1ccccc1F	18%	4%	8%	5%	-25%
CCOC(=O)c1cc(-c2ccco2)nc2c1c(C)nn2CCC#N	3%	4µM*	?	0%	34%
FC(F)(F)c1ccc(C2=Nc3ccccc3NC(c3cccs3)=N2)cc1	.	-1%	1%	-12%	.
CCOC(=O)[C@]12Cc3ccccc3[C@H]1N(Cc1ccccc1)C(=O)c1cc(OC)ccc12	-9%	.	.	?	.
Cc1c(Cl)cccc1NC(=O)C(=O)NCC(c1cccnc1)N1CCN(c2ccccc2)CC1 (centres undefined)	.	-5%	-2%	-29%	.
CSc1ncc(Cl)c(C(=O)Nc2nnc(SC/C=C/c3ccccc3)s2)n1	51%	41%	-10%	10%	-13%
COc1ccccc1CN=Cc1[nH]c2ccc(Br)c(Cl)c2c1O	10%	11µM*	0%	-3%	-55%
O=C(C1CCN(c2nnc(N3CCCC3=O)s2)CC1)N1CCN(c2cccc(C(F)(F)F)c2)CC1	1%	1%	0%	-16%	140%
Cn1c(Oc2ccc(Cl)cc2)nc2c1c(=O)n(Cc1ccc(F)cc1)c(=O)n2C	.	-1%	8%	16µM*	.
CCOC(=O)C1(CCc2ccccc2)CCN(C2CCSCC2)CC1	?	11µM*	-4%	-14%	-18%
CCn1cc(C(=O)N2CCN(c3ccccc3F)CC2)c(=O)c2cc(S(=O)(=O)N(C)C)ccc21	.	7%	3%	12%	.
COc1cc(C2/C(=C(\O)c3ccc4c(c3)CC(C)O4)C(=O)C(=O)N2CCCn2ccnc2)ccc1O (centres undefined)	-23%	-33%	2%	-16%	-16%
O=C(Nc1c(F)cccc1F)c1ccc2c(c1)CCN2S(=O)(=O)c1ccccc1	-11%	2%	-7%	0.32µM*	-51%
CC(C)N1CC=C2C(C#N)=C(N)C(C#N)(C#N)C(c3ccccc3)C2C1 (centres undefined)	-22%	?	?	-18%	-24%
Cn1ccc2c(N(Cc3ccccc3)Cc3ccccc3)cc3c(c21)C1CCC3O1 (centres undefined)	?	.	.	-25%	.
CC(=O)Nc1ccc(C23CC4CC(CC(C4)C2)C3)cc1	-7%	-7%	-1%	31%	62%
O=C(CSc1nc2ccc(NC(=O)c3ccccc3C(=O)O)cc2s1)Nc1ccc(F)c([N+](=O)[O-])c1	-20%	-13%	-8%	12%	18µM*
O=C1NCCCc2c1oc1cc(Br)c(O)c(Br)c21	?	-23%	0%	-19%	-6%
CCCCCC(=O)Nc1ccccc1N1CCN(c2ccccc2)CC1	14%	1%	-6%	.	-29%
Cc1ccccc1CS(=O)(=O)Cc1ccc(C(=O)NCc2ccco2)o1	8%	56µM*	3%	-26%	-14%
CCC(=O)Nc1nc(-c2ccc3c(c2)OCCO3)cs1	0%	-6%	?	0%	40µM*
